PAX8 reporter = inhibitors of PAX8 transcriptional activity in RMG-I cells; RMG-I TPO-luciferase reporter, SteadyGlo, 24 h; inhibition, % at 12.6 µM; hit rate 1.2% among 360,000;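 active means mean replicate inhibition at least 60% with every replicate also reaching 60%; inconclusive means only one of the two criteria is met; inactive means mean below 60% and not all replicates reaching 60%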;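 further: luciferase light reporting Pax8 driven TPO promoter activity; plate controls were median of neutral control wells for no effect and mitoxantrone controls for full effect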
EWS-Fli inh = blocks EWS/Fli oncoprotein-driven transcription. AID 651661. A673 NR0B1-luciferase reporter, viability-normalised. inhibition, % at 12.6 µM. hit rate 0.67% among 350,000;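 active means mean inhibition of at least 50% after viability correction, with every replicate also passing that limit; inconclusive means mean reaches 50% but only one of two replicates passes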;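 further: firefly luciferase signal divided by Alamar Blue viability fluorescence both relative to DMSO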
LGR2 inh = Drosophila LGR2 receptor signaling inhibition. HEK293 LGR2, CRE-luciferase, bursicon-stimulated, 4 h. inhibition, % at 9.99 µM. hit rate 0.35% among 380,000;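 active means drop in luminescence signal, shown as inhibition above about 50% in the replicate tests, limit read from the data, passing the limit was not always enough; inconclusive means probably only some replicates passing the limit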;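 further: agonist challenge used bursicon conditioned medium at about half maximal strength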
Shn3 inh set2 = Schnurri-3 reporter inhibition in Clone20 osteoblasts | Clone20 osteoblast Shn3 3'UTR firefly luciferase, 24 h | inhibition, % at 12.5 µM | hit rate 0.52% among 360,000;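 active means mean inhibition of at least 75% with every replicate also reaching 75%; inconclusive means mean inhibition at least 75% but some replicate below; inactive means mean inhibition below 75%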;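 further: 0% = median of neutral control wells and 100% = pilot-screen positive control compound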
CF NFkB block = inhibitors of cystic fibrosis induced NF-kB | KKLEB NF-kB-GFP reporter, PAF-induced, GFP fluorescence overnight | inhibition, % at 5 µM | hit rate 0.86% among 360,000;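 active means at least 50% inhibition at 5 µM, scaled per plate between neutral and stimulator controls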;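 further: PAF is a Pseudomonas aeruginosa culture filtrate used as stimulus; plate controls were PAF-stimulated DMSO wells for no effect and unstimulated DMSO wells for full effect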
KKLEB cytotox = counter-screen for CF NF-kB inhibitors: cytotoxicity; hit rate 0.36% among 360,000; KKLEB CF airway cells viability, ATPlite luminescence, overnight; active compounds read low; cells stimulated with P. aeruginosa culture filtrate; activity change (cytotoxicity), % at 5 µM;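 active means corrected activity change at or below -50% at 5 µM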
* = called active by the depositor; ? = inconclusive; / = no result shown. An excerpt weighted towards active compounds, which were near 2% of everything screened.

SMILES | PAX8 reporter | EWS-Fli inh | LGR2 inh | Shn3 inh set2 | CF NFkB block | KKLEB cytotox
COc1ccc(NC(=O)CCN2C(=O)c3ccccc3C2=O)c(OC)c1 | -1 | 0 | 2 | -1 | 21 | -1
Oc1ccc(/C=N/Nc2nc(N3CCCC3)nc(N3CCCC3)n2)cc1O | 31 | 19 | -27 | 93* | -32 | 15
NC(=S)NN=C1c2cc(OCCN3CCOCC3)ccc2-c2ccc(OCCN3CCOCC3)cc21 | 59 | 64* | 104* | 22 | -51 | -38
C[C@@H]1CN([C@H](C)CO)C(=O)c2cc(-c3cncnc3)cnc2O[C@@H]1CN(C)C(=O)Cc1ccccc1 | -42 | -4 | 2 | / | / | /
C[C@@H]1CCCCO[C@H](CN(C)S(C)(=O)=O)[C@H](C)CN([C@@H](C)CO)C(=O)c2cc(NS(C)(=O)=O)ccc2O1 | -16 | -12 | -3 | / | / | /
Cc1ccc(S(=O)(=O)N2CCC(C(=O)Nc3ccc(S(=O)(=O)N4CCCC4)cc3)CC2)cc1C | 67* | 11 | -3 | 22 | 19 | 25
CO[C@@H]1CN(C)C(=O)c2cc(NC(=O)Cc3ccccc3)ccc2OC[C@H](C)N(C)C[C@H]1C | 2 | 6 | 22 | / | / | /
COc1ccc2[nH]c3c(N4CCc5ccccc5C4)ncnc3c2c1 | 20 | -3 | 79* | 51 | -23 | -7
O=C(CS(=O)c1ccc(C(F)(F)F)cc1[N+](=O)[O-])Oc1ccccc1 (stereo unspecified) | 5 | / | / | -29 | 57* | -38
ON=C1c2cc(OCCN3CCCCC3)ccc2-c2ccc(OCCN3CCCCC3)cc21 | / | / | / | -9 | -8 | -3
O=C(CCN1C(=O)/C(=C/c2ccccc2Cl)SC1=S)N1CCCC1 | 83* | -3 | 29 | 47 | 53* | -4
Cc1ccccc1S(=O)(=O)N1[C@H](CO)[C@@H](c2ccc(C#CC3CC3)cc2)[C@@H]1C#N | 64* | 13 | 11 | / | / | /
COc1cccc(C(=O)N/N=C(/c2ccccc2)c2ccccn2)c1 | 65* | / | / | 79 | 4 | 16
C[C@H](CO)N1C[C@H](C)[C@@H](CN(C)S(=O)(=O)c2ccc(Cl)cc2)Oc2ccc(NC(=O)Nc3ccccc3)cc2C1=O | 2 | 5 | 5 | / | / | /
CO[C@@H]1CN(C)C(=O)c2ccc(NS(=O)(=O)c3ccccc3)cc2OC[C@@H](C)NC[C@@H]1C | / | 2 | 10 | / | / | /
COc1ccc(S(=O)(=O)N(C)C[C@@H]2Oc3cc(C#CC4CC4)ccc3S(=O)(=O)N([C@@H](C)CO)C[C@H]2C)cc1 | / | 19 | 11 | / | / | /
CN(C)CCCN(C(=O)/C=C/c1cccs1)c1nc2ccc(F)cc2s1 | 26 | 39 | 12 | -27 | 45 | -30
C[C@H]1CN([C@@H](C)CO)C(=O)c2cccc(NC(=O)CCCCCC(=O)Nc3ccccc3N)c2O[C@H]1CN(C)CC1CCCCC1 | -15 | -3 | 5 | / | / | /
Cc1ccc(-c2cnc3c(Cl)c(C)nn3c2)cc1 | -78 | 53* | 57* | -15 | -10 | -4
CCCCNS(=O)(=O)c1ccc(S(=O)(=O)NCc2ccncc2)cc1 | / | 6 | 6 | 86* | 9 | -4
CCOC(=O)/C(=C\c1cccnc1)C(=O)c1cc(C(C)=O)c(Nc2ccccc2)s1 | / | / | / | 98* | 95* | 3
CC(C)C(=O)N1CCN(c2ccc(NC(=O)c3ccc([N+](=O)[O-])o3)cc2)CC1 | 97* | 35 | 4 | 60 | 90* | -47
COc1ccc(NC(=O)Nc2cccc3c2O[C@@H](CN(C)C(=O)NC2CCCCC2)[C@H](C)CN([C@H](C)CO)C3=O)cc1 | -29 | -2 | -3 | / | / | /
Oc1c(C(c2cccs2)N2CCC3(CC2)OCCO3)sc2ncnn12 (stereo unspecified) | / | 1 | 6 | 88* | 12 | -4
Cc1ccc(S(=O)(=O)Nc2ccc3c(c2)C(=O)N([C@@H](C)CO)C[C@@H](C)[C@H](CN(C)Cc2ccc(C(F)(F)F)cc2)OCCCC[C@@H](C)O3)cc1 | 108* | 45 | 24 | / | / | /
COc1ccc(CCN2C(=O)CSC2c2ccc(OC)c(OC)c2)cc1OC (stereo unspecified) | 12 | 1 | -10 | 25 | -8 | 3
N#C[C@H]1[C@@H](c2ccc(C#Cc3ccc(F)cc3)cc2)[C@H](CO)N1C(=O)Nc1ccc(F)cc1 | 94* | 17 | 14 | / | / | /
CCOc1cc(/C=N/N=C/c2ccc(O)c(OCC)c2)ccc1O | 26 | 14 | -4 | 6 | 2 | -8
Cn1cc(/C=C2/SC(=O)N(CC(=O)Nc3ccc4c(c3)OCO4)C2=O)c2ccccc21 | / | / | / | 32 | 58* | -66*

From PubChem
